These results are taken from PubChem BioAssay AID1645859 (Buhrlage Lab, Dana-Farber Cancer Institute and Novartis …, 2021).

Screen size: about 47,000 compounds; about 95 (0.2%) were called active. For the sample, actives were picked, then their nearest neighbours and some compounds at random. A number with no mark means an inactive call. Rule as the data show it: active = inhibition above about 30%; inactive = the rest.

Sequence of Ubiquitin carboxyl-terminal hydrolase isozyme L1 (Homo sapiens) (P09936 whole entry, looked up): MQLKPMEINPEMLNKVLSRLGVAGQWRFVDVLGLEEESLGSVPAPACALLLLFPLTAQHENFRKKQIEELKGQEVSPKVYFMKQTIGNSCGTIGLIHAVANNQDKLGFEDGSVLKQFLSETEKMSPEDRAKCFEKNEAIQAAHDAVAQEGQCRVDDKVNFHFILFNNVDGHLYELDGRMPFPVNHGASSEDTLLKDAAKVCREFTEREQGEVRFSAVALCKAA

This assay addresses Ubiquitin carboxyl-terminal hydrolase isozyme L1 (Homo sapiens) (UniProt P09936). The assay can be described thus: inhibitors of human UCHL1 deubiquitinase (AID 1645859). The conditions noted are these: purified UCHL1, Ub-rhodamine cleavage fluorescence; at 20 µM; stronger effect = higher value.
On to `Cc1ccc(C)c(NC(=O)C(Sc2nnc(-c3ccccc3)n2C)c2ccccc2)c1` (stereo not drawn), for which the inhibition is 0.846%.

For `Cc1nc(C2CCN(C(=O)C(C)(C)C)CC2)cc(N2C(=O)OCC2C(C)C)n1` (stereo not drawn), the inhibition was -3.66%. Regarding `CC(C)Cc1cc(-c2nn3c(-c4ccccc4Cl)nnc3s2)n[nH]1`, the inhibition is 5.44%.

As for `c1cc(N2CCCCCC2)ncc1-c1noc(CN2CCCC2)n1`, the inhibition is 0.394%.

Turning to `CN1Cc2ccccc2CC2(CC(Nc3ccc(C(=O)O)cc3)C2)C1=O` (stereo not drawn), the inhibition is -3.39%. For `COc1ccccc1C(=O)NCC(c1ccc2c(c1)CCCN2C)N1CCCC1` (stereo not drawn), the inhibition is -73.4%. The value for `COc1cccc(CNC(=O)CN2C(=O)CCc3cc(Br)ccc32)c1` was 3.25%; that for `O=C(c1cn(-c2cc(-c3nc(C4CC4)no3)ccn2)cn1)N1CCCCCC1` was -3.62%; that for `O=C(Cn1cnc2cc3c(cc21)OCCO3)NCCc1ccccc1` was -0.00331%.

For the compound `CCc1cnc(N2CC[C@@H]3CN(CC)S(=O)(=O)[C@@H]3CC2)nc1`, the inhibition was 1.62%. For `Cc1cccc(-c2nccnc2C2CCCN(C(=O)c3cnccn3)C2)c1` (stereo not drawn), the inhibition was 5.49%. Next, `O=C(CCc1c[nH]c2ccccc12)N1CCN(C(=O)C2CCCO2)CC1` (stereo not drawn): -0.0658%; `CC(=O)c1cccc(NC(=O)CCN(c2cc(C)cc(C)c2)S(=O)(=O)c2ccc(Cl)cc2)c1`: 5.56%; `O=C(CCc1ccncc1)N(Cc1ccc2c(c1)OCO2)C1CCCCC1`: -0.303%. `O=C1CC2(C(=O)N(Cc3cccc(Cl)c3)c3ccccc32)c2cn[nH]c2N1` (stereo not drawn): the inhibition was -5.23%. Next, `CCn1nccc1-c1cccc(-c2noc(-c3ccccn3)n2)c1`: 3.84%; `Cc1cc(OCc2ccc(Cl)cc2Cl)cc2c1C(=O)CC(C)(C)O2`: 3.56%. Next, `COCC(=O)N1CCC(n2c(-c3ccccc3OC)nc3ccccc32)CC1`: -2.92%; `O=C(C1CCN(c2nc3ccc(-c4cccnc4)nc3s2)CC1)N1CCOCC1`: -0.864%. On to `O=C(NCCc1ccccc1)c1ccc2c(=O)n(Cc3ccco3)c(=O)n(Cc3cccc([N+](=O)[O-])c3)c2c1`, for which the inhibition is 23%. As to `O=C1NC[C@@H](Cc2ccccc2)NC(=O)C2(C/C=C/COc3ccccc31)CCNCC2`, the inhibition was 2.07%.

As for `CC(=O)c1ccc(S(=O)(=O)Nc2cccc(-c3nc4cccnc4s3)c2C)cc1`, the inhibition is 0.0973%. Next, `O=c1ccc(S(=O)(=O)N2CCCCCC2)cn1Cc1ccccc1`: -3.73%; `Cc1nccn1-c1cccc(C2CCCN(c3ncccn3)C2)n1` (stereo not drawn): -0.888%. Next, `CCc1cccc(NS(=O)(=O)c2ccc3c(c2)C(C)(C)C(=O)N3)c1`: 4.05%. Next, `O=C(Cn1cnc(S(=O)(=O)N2CCOCC2)c1)Nc1cccc(Cl)c1`: 2.46%. As for `Cc1ccc(Cn2cc(-c3noc(-c4ccccn4)n3)nn2)cc1`, the inhibition was -0.677%. `O=C1CN2CC(c3ccccc3S2(=O)=O)N1Cc1ccccc1` (stereo not drawn): the inhibition was -1.24%. Turning to `COc1ccccc1C1CNCCN1Cc1cnc(N(C)C)nc1` (stereo not drawn), the inhibition is -0.867%.

As for `Fc1cc(F)cc(-c2noc3ncnc(N(Cc4ccco4)CC4CCCO4)c23)c1` (stereo not drawn), the inhibition is 0.782%.

As for `O=C1NC(=O)N2Cc3ccccc3CN(C(=O)c3ccc(Cl)cc3)CC12` (stereo not drawn), the inhibition is 0.947%. Consider `O=C(Cn1c(=O)n(Cc2cccs2)c(=O)c2cc(Cl)ccc21)NCC1CCCO1` (stereo not drawn), for which the inhibition is 0.727%. For the compound `COc1ccc(NC(=O)CN(C)C(=O)c2ccc3c(c2)nnn3C)cc1`, the inhibition is 2.41%.

On to `CNC(=O)C1Cc2ccccc2N1S(=O)(=O)c1cccnc1` (stereo not drawn), for which the inhibition is -8.34%. The value for `O=C(CCc1nnc2ccc(N3CCCCC3)nn12)NCC1CCCO1` (stereo not drawn) was -1.95%; that for `O=C(NCc1ccc(F)cc1F)c1csc(C(=O)NC2CC2)n1` was -3.4%.

Take `COc1cccc(CN2CC[C@@H]3CNS(=O)(=O)[C@@H]3CC2)c1`: the inhibition is 5.2%. For the compound `Cc1cc(N(C)C)nc(N2CCN(S(=O)(=O)c3ccc(-c4ccccc4)cc3)CC2)n1`, the inhibition was 1.74%. For `O=C1CN(C(=O)c2ccc(Cl)o2)c2ccccc2N1`, the inhibition was -5.13%. The value for `COCCNC(=O)c1cc(-c2ccn(C3CCCC3)n2)n2ccccc12` was -0.227%. Next, `CC1(C)Cc2c(c(-c3ccco3)nc3sc4c(SCCCc5ccccc5)ncnc4c23)CO1`: 56.3% (active); `Cc1cc(C)c2c(C)c(C(=O)NCc3csc(C)n3)oc2c1`: -0.0316%. On to `Cc1nc2ccccc2n1CC(O)c1ccccc1` (stereo not drawn), for which the inhibition is -0.449%.

Turning to `Cc1ccccc1Cn1cc(/C=C2/C(=N)N3N=C(COc4ccccc4)SC3=NC2=O)c2ccccc21`, the inhibition was -1.05%. On to `CCN1CCN(c2ncc(C(=O)Nc3ccc(F)cc3)c(C)n2)CC1`, for which the inhibition was -0.515%. The value for `COCCCn1c(C(=O)N2CCC(C)CC2)cc2c(=O)n3ccccc3nc21` was -5.93%. Next, `O=C(O)C1CCCN1Cc1c(-c2cccs2)nc2ccccn12` (stereo not drawn): -7.21%; `CNC(=O)C1(C)CN(C(=O)c2ccc3ncccc3c2)CCO1` (stereo not drawn): -0.883%. On to `CNCC(=O)N1CCCC(c2nc(C)cc(Nc3cccc(C)n3)n2)C1` (stereo not drawn), for which the inhibition is 0.00326%. With `CN(C(=O)CC(NC(=O)c1ccccc1)(c1ccccc1)c1ccccc1)c1ccccc1`, the inhibition was 1.79%. The value for `Cc1nnc2ccc(-c3ccc(NC(=O)c4ccc(Br)o4)cc3)nn12` was 7.55%. The value for `Cc1cc(C)c(NC(=O)CCN2C(=O)c3cccnc3Sc3ccccc32)c(C)c1` was -0.793%. With `O=C(Nc1ccc2c(c1)CCC2)N1CCc2c(nc(-c3ccccc3)[nH]c2=O)C1`, the inhibition is -2.41%. The value for `COc1ccc(C)cc1NC(=O)c1coc(NC(=O)c2ccco2)n1` was -2.46%; that for `CC1CCN(C(=O)Cn2c(=O)n(Cc3ccccc3)c(=O)c3cc(Cl)ccc32)CC1` was 3.62%; that for `COc1ccc(N2C(=O)c3ccccc3NC2c2ccc(OCC(N)=O)cc2)cc1` (stereo not drawn) was 3.76%. The value for `Cc1ccc(C)c(CSC2=NCCN2C(=O)c2ccco2)c1` was -0.972%. The value for `Cc1ncc(-c2ccncc2)c(C2CCN(C(=O)c3cnccn3)CC2)n1` was 0.226%.

As to `COc1ccc(-n2ncc3c2NC(=O)CC32C(=O)N(CC(C)C)c3ccc(F)cc32)cc1` (stereo not drawn), the inhibition is 3.31%. The value for `Cc1ccccc1CN1C(=O)N(c2cccc(F)c2)c2ncccc2S1(=O)=O` was 3.52%. In the case of `Cc1ccc(NC(=O)CCc2nc(CSc3nnc(-c4ccco4)o3)no2)cc1C`, the inhibition is 1.67%.

For the compound `O=C(NC1CC1)c1nc(-c2ccc(-n3cccc3)cc2)no1`, the inhibition is 1.38%.

Consider `O=C(CN1C(=O)C2CCCC2=Nc2ccccc21)Nc1ccc(F)cc1F` (stereo not drawn), for which the inhibition was 2.04%. As to `Cc1cc(F)ccc1NC(=O)c1cc(C2CC2)n2nccc2n1`, the inhibition is 1.97%. Next, `O=C1C(O)=C(c2ccc(O)c(O)c2)C(=O)C(O)=C1c1ccccc1`: 13.7%. The value for `NS(=O)(=O)c1ccc(CCNc2nccn(-c3ccc4c(c3)OCO4)c2=O)cc1` was -4.71%; that for `COC(=O)CC[C@H]1CNC(=O)[C@@H]2[C@@H](CCN2C2CCCCC2)N1C` was 8.17%; that for `N#Cc1ccc(Oc2nc(-c3ccccc3)nnc2-c2ccccc2)cc1` was -0.193%. Take `Cn1cc(N2CCC3(CCN(C(=O)c4ccc(F)cc4)CC3)C2=O)cn1`: the inhibition is 0.646%. For `Cc1sc2ncn(CC(=O)N3c4ccccc4CC3C)c(=O)c2c1C` (stereo not drawn), the inhibition is -2.03%.

As to `CC(=O)OC(C)[C@]12C=C(C)[C@H]3[C@H](C)[C@@H](O[C@H]4CC[C@@H](O)[C@@H](C)O4)C4=CC(=O)C=C(N1C(=O)[C@@](C)(O)C2=O)[C@]43O` (stereo partly drawn), the inhibition was -4.12%. Next, `O=C(NC1CCOCC1)N[C@H]1C[C@H]2CN(Cc3ccccc3)Cc3ccccc3CN2C1`: 1.49%. The value for `Cc1oc(C2CCN(C(=O)NC3CCCC3)CC2)nc1C(=O)N(C)C` was 1.1%; that for `Cc1cnn(CC2CCCN2Cc2nc(-c3ccco3)no2)c1` (stereo not drawn) was -8.36%. In the case of `CC1(C)CC(=O)N(CC(=O)N2CCCCC2)c2ccccc2S1(=O)=O`, the inhibition is 0.351%.

For the compound `c1coc(CNc2nc(Nc3cccc4ccccc34)nc3ccccc23)c1`, the inhibition is 5.02%. Regarding `CC(=O)NCc1nc(-c2ccc3c(c2)nc(C)c(=O)n3C2CCCC2)no1`, the inhibition was -31.3%. Next, `O=C(NCCN1CCOCC1)C1CCN(c2ccc(N3CCCCC3)nn2)CC1`: -0.229%; `CCn1c(=O)c2ccccc2n(Cc2nc(-c3ccc(C)cc3)no2)c1=O`: -1.69%; `Cc1ccc(CNc2nc3nc(CN4CCc5ccccc5C4)cc(=O)n3[nH]2)cc1`: -0.288%. The value for `CCCCCCSc1ncnc2c1sc1nc(-c3ccccc3)c3c(c12)CC(C)(C)OC3` was -2.54%; that for `Cn1c(CCN2CCCC2)nc2cc(NS(=O)(=O)c3ccccc3)ccc21` was -2.94%; that for `FC(F)(F)c1ccc(-c2nnc(SCCOc3ccccc3)o2)cc1` was 11.1%. Next, `O=C(C1CCC1)N1CCN2C(=O)c3ccccc3[C@H]2C1`: -4.57%; `O=c1c2ccccc2c(-c2nc(-c3ccncc3)no2)cn1-c1ccc(F)cc1`: 3.33%; `O=C(Nc1nnc(-c2cccc([N+](=O)[O-])c2)o1)C1CCN(S(=O)(=O)c2ccc3c(c2)CCC3)CC1`: 5.08%.

Take `Cc1c(NC(=O)c2ccc(C(C)(C)C)cc2)c(-n2cnnc2)nn1C`: the inhibition was -0.768%.

As for `CCc1cnc(N2CCC3(CC2)CC(Oc2cccnc2)C3)nc1`, the inhibition is -4.29%.
